In the library only some 6.6% were active in any assay of this set; here they are far more common.
Gli-Sufu antag – antagonists of Gli-Sufu signaling; Sufu-KO-LIGHT fibroblasts, Gli luciferase reporter luminescence; inhibition, % at 5 µM; 0.74% of 340,000 active; AID 588413;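 active = inhibition above about 55%, limit read from the data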;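 note: 0% = DMSO-treated cells and 100% = wells with medium but no cells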
Mdm2 MdmX PPI – human Mdm2/MdmX binding inhibition. O15151+Q00987. SaOS-2 split-luciferase Mdm2/MdmX complementation, luminescence. inhibition, % at 8 µM. 3% of 330,000 active. AID 485346;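 active = inhibition of at least 50% at 8 µM in the primary screen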
CSC inhib – blocks cancer stem cells; cancer stem cell-like cells viability, luminescence; inhibition, % at 7.5 µM; 1.1% of 300,000 active; AID 2717; in the data active = inhibition above about 75%; tested in HMLE shEcad cells
Beta cell apopt – beta cell apoptosis inhibition | INS-1E cytokine-induced death, ATP luminescence, 48 h; percent of positive-control rescue, neutral wells zero | 0.8% of 300,000 active | AID 435005 | protection from apoptosis, % (concentration not given with the values);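 active = Every replicate reaches about 75%, or at least half do and their mean reaches it too, limit read from the data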;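 note: 0% = cytokine-treated negative control wells and 100% = positive control rescue; higher means more ATP so stronger rescue from cytokine killing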
MPTP block – blocks calcium-induced mitochondrial swelling; isolated mouse mitochondria, Ca2+ swelling absorbance, 30 min; inhibition, % at 10 µM; 1.4% of 360,000 active; AID 602449;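 active = inhibition of 50% or more, scaled per plate between neutral and stimulator controls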;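 note: 0% = DMSO wells given calcium and 100% = 1 mM EGTA wells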
NR3A LBD binder – NR3A (human) ligand-binding domain modulation; NR3A LBD differential scanning fluorimetry, Tm shift; 0% = protein alone, 100% = glycine-bound protein; AID 1259313; Tm shift relative to glycine control, % at 25 µM; 2.5% of 340,000 active;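 active = melting temperature shift of at least 10% of the positive control shift, at one fixed dose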
* = called active by the depositor; ? = inconclusive; · = not tested or not shown.

SMILES | Gli-Sufu antag | Mdm2 MdmX PPI | CSC inhib | Beta cell apopt | MPTP block | NR3A LBD binder
Nc1c(C(=O)Nc2ccc(S(=O)(=O)N3CCCC3)cc2)sc2nc3cc4c(cc3cc12)CCC4 | 8 | · | 6 | 100* | 21 | 7
O=C(NNC(=O)c1cccc2ccccc12)c1cccc(Cl)c1 | 4 | · | · | · | 0 | 12*
CCOC(=O)c1c(-c2ccccc2)csc1NC(=O)c1nn(CC)cc1Br | 4 | 29 | 80* | 16 | 1 | -3
COc1ccc(C2CC(=O)c3c(C)nc(N4CCN(c5ccccc5)CC4)nc3C2)cc1 (stereo unspecified) | 2 | 9 | 4 | 2 | 3 | 727*
N#CNC(=Nc1ccccc1)SCc1ccc(C(=O)O)cc1 | 3 | -27 | -2 | -18 | 1 | 1
O=C(NNC(=O)c1cc(-c2ccc(Cl)c(Cl)c2)nc2ccccc12)Nc1ccccc1 | 17 | 50 | 92* | 9 | -2 | 29*
CCOC(=O)[C@@H]1[C@H]2COc3ccccc3[C@H]2N2C(=O)N(c3cccc(Cl)c3)C(=O)[C@]12C | -4 | 6 | -6 | -4 | 1 | 17*
O=C(COc1cccc(C(F)(F)F)c1)Nc1ccc2[nH]ncc2c1 | -1 | 31 | -8 | -2 | 2 | 18*
COc1ccccc1NC(=O)CSc1nc(=O)n(CCN2CCOCC2)c2c1CCC2 | -6 | 6 | 7 | 1 | -1 | -1
Cc1ccc(C(=O)NC(=S)Nc2ccc(NC(=O)c3cccc(Cl)c3)cc2)cc1 | -49 | 37 | 2 | 1 | 15 | 35*
Cc1csc2nc(COC(=O)CNC(=O)c3ccc(Cl)cc3)cc(=O)n12 | -6 | -13 | · | 0 | 0 | 1
Cc1ccc(NC(=O)CNC(=O)CC23CC4CC(CC(C4)C2)C3)c(O)c1 | -5 | 13 | 43 | 2 | 0 | 0
CCOc1cccc(C=NNc2ccc(S(=O)(=O)Nc3ccccc3C(=O)O)cc2[N+](=O)[O-])c1O | 2 | 7 | 5 | -2 | 0 | 17*
Oc1ccccc1/C=N/Nc1nc2ccccc2o1 | 7 | -36 | ? | 98* | 4 | 3
Cc1ccc(SCC(=O)Nc2ccc(C(=O)Nc3ccc(O)cc3)cc2)cc1 | -4 | -12 | -3 | -2 | -3 | 19*
O=C(/C=C/c1cccc([N+](=O)[O-])c1)N1CCN(c2ccccn2)CC1 | 3 | -13 | -15 | 1 | 1 | 1
Cc1ccc(CSc2ncn(-c3ccccc3)n2)cc1 | -36 | -13 | 11 | · | 2 | 0
Cc1c(/C=C/C(=O)c2ccccc2)cnn1C | -11 | -12 | 9 | -1 | -2 | 1
COc1cc2c(cc1OC)-c1cc(Nc3ccc(F)cc3)nc(=O)n1CC2 | 1 | 34 | 5 | 2 | 0 | 10*
O=C(Nc1cccc(NC(=O)c2ccc(-c3ccc(Br)cc3)o2)c1)c1ccco1 | -10 | 43 | 39 | -5 | 15 | 31*
Oc1ccc(Br)cc1-c1cc(-c2ccccc2)n[nH]1 | 13 | 39 | 120* | 21 | 0 | 29*
CC(C)c1ccc2[nH]c(O)c(N=NC(=O)c3cccc(S(=O)(=O)Nc4ccc(Cl)cc4)c3)c2c1 | -6 | 18 | · | -2 | 0 | 43*
Cc1ccc(S(=O)(=O)N2C[C@@H]3[C@H]4CC[C@H](C4)[C@@H]3[C@@H](C)[C@H]2c2ccco2)cc1 | 17 | 23 | · | · | 0 | 2
CSc1cccc(NC(=O)COC(=O)C2CCN(S(=O)(=O)c3ccccc3)CC2)c1 | -2 | 5 | -6 | -3 | -1 | 5
Cc1ccc(C(=O)OCc2cc3ccccc3[nH]c2=O)cc1 | 7 | 11 | 30 | 1 | -1 | 1
SMILES | Gli-Sufu antag | Mdm2 MdmX PPI | CSC inhib | Beta cell apopt | MPTP block | NR3A LBD binder
COc1ccc([C@@]23Oc4cc(OC)cc(OC)c4[C@]2(O)[C@H](O)[C@H](C(=O)N(C)C)[C@H]3c2ccccc2)cc1 | 77* | · | · | · | 2 | 1
CC(C)Cc1ccc(CN2CCCC(NC(=O)c3cccc(-n4cnnc4)c3)C2)cc1 (stereo unspecified) | 23 | 17 | -4 | 7 | -1 | -2
CSc1nc(/C=C2\C=Nc3ccccc32)c(O)n1C | 5 | 3 | -11 | 4 | -1 | 0
COc1ccc(Oc2ccc(N/C=C3\CCCC3=O)cc2)cc1 | -32 | 4 | 14 | 10 | 1 | -11
O=C(CSc1ccc(Cl)cc1)Nc1cccc(-c2nc3ccccc3[nH]2)c1 | -39 | 2 | 10 | 0 | -3 | 32*
COCCNC(=O)Cn1nc(-c2ccccc2F)ccc1=O | 8 | 23 | · | · | 0 | 1
